# Experimental data: ChEMBL document CHEMBL3988442, “University of Dundee, Small-Polar-MMV Screening Library” (2021)
# In all, about 48,000 compounds went through this assay and about 13,000 (27%) showed an effect of 50% or more. This is one part of the list.
# Tested on: Wolbachia pipientis
# Test: Anti-Wolbachia Cell-Based Screen
# Type: functional
# Set-up: scale not given: in the data most compounds retested in dose-response had high values
# Details: 5 µM
row,Compound,Percent Effect
1,N#Cc1ccc(NCCC2CCN(CC(F)(F)F)CC2)nc1,-12.29%
2,COc1ccc2c(C)c(C(=O)N3CCC(NC(C)=O)C3)oc2c1 (stereo not given),4.828%
3,Cn1cc(NC(=O)NCc2ccoc2)ccc1=O,13.17%
4,COc1cc(OC)cc(-c2noc(CN)n2)c1,-5.186%
5,CCN(Cc1cccc(C(N)=O)c1)c1ccccc1,7.168%
6,Cn1c(CN2CCCCC2)nnc1C1CCN(c2nccc(N)n2)CC1,-10.02%
7,CC(=O)c1cccc(-c2nc3c([nH]2)CCNC3)c1F,-6.254%
8,Cc1ccc(SCC(=O)NS(=O)(=O)c2ccc3c(c2)OCCO3)cc1,-12.07%
9,Cc1cc(C)n(C2CCN(Cc3nc4ccccc4n3C)CC2)n1,188.5%
10,Cl.O=C(NCc1ccc(F)cc1)N1CCN(CC(O)C2CC2)CC1 (stereo not given),111%
11,Cc1nc(CNc2nc3c(s2)c(C)nn3C)cs1,-20.12%
12,Cc1cc(C)n(Cc2cc(C(=O)N3CCCC3c3ccccn3)n[nH]2)n1 (stereo not given),101.3%
13,O=C1CN(CC2CC2)Cc2nc(NCc3ccccc3)sc21,59.83%
14,Cc1nc(N(C)CCCc2nccn2C)c2c(C)nn(C)c2n1,-2.28%
15,Cc1nc(C)c(C(=O)N2CCc3nnc(C4CCCCN4C)n3CC2)s1 (stereo not given),78.92%
16,O=C(CNC(=O)Nc1c(F)cc(F)cc1-c1ccccc1)NC1CC1,131.5%
17,CCN(Cc1ccc2c(c1)OCO2)Cc1nc(C)no1,5.817%
18,Cc1ccsc1CN(C)Cn1nccc1-c1cccnc1,34.48%
19,CC(C)(C)OC(=O)N1CSC[C@@H]1C(=O)NCc1ccc(C#N)cc1,-6.965%
20,CN(C)c1ccc(NC(=O)N2CCCC2c2ccsc2)cn1 (stereo not given),11.58%
21,CCOc1cc(CNC(=O)c2cc(-c3ccccn3)no2)ccn1,-5.804%
22,Cn1cccc(NC(=O)NCc2cccc(CO)c2)c1=O,-1.059%
23,COCc1noc(Cn2ncn3cccc3c2=O)n1,-2.273%
24,CCOCc1ccc(NCc2cnc(N3CCN(C)CC3)nc2)cc1,18.94%

row,Compound,Percent Effect
1,Cc1cc2[nH]c(CN3CCOC(c4ccc(F)cc4)C3)cc(=O)n2n1 (stereo not given),-0.7414%
2,Cc1cc(C(=O)NCc2ccc(F)cc2)c2c(C3CCCN3)noc2n1 (stereo not given),101.4%
3,COCCCN(Cc1cnc(-c2cccs2)nc1)C1CCN(C)CC1,117%
4,CNC(=O)c1cccc(CCNC(=O)N2CCc3ccccc3C2)c1,1.406%
5,CC1CCC(O)(Cn2ncnc2-c2cccc(C#N)c2)CC1 (stereo not given),-11.33%
6,CCc1c(C(=O)N2CCCN(C(C)=O)CC2)cnn1C(C)(C)C,7.313%
7,CCN1CC2(CC1=O)CN(C(=O)N(C)C)CCN(S(C)(=O)=O)C2 (stereo not given),-16.32%
8,CC(=O)NCC(=O)N1Cc2nccn2CC(CN(C)C(C)C)C1.O=C(O)C(F)(F)F (stereo not given),-7.594%
9,COc1ccc(S(=O)(=O)C(F)(F)F)cc1NC(=O)CSC,25.38%
10,CCOC(=O)c1c(NC(=O)CN2CCN(C(C)=O)CC2)sc(C)c1C,112.4%
11,O=C(c1cc[nH]n1)N1CCc2ccc(S(=O)(=O)N3CCOCC3)cc2C1,111.1%
12,COCCN(C)c1cnn(C)c(=O)c1Br,101.6%
13,O=C1CC(NCc2ccncc2)CN1CCc1cccc(Cl)c1 (stereo not given),73.7%
14,CC(O)(CCc1ccccc1)CNC(=O)c1cccs1 (stereo not given),-8.464%
15,O=C(c1ccc2[nH]cnc2c1)N1CCC(Oc2cccnc2)CC1,-0.01073%
16,CCC(C)C(=O)NS(=O)(=O)c1ccc(C#N)cc1C(F)(F)F (stereo not given),121.4%
17,C=C(C)CN1CCCC1c1nc(Cc2ccc(F)cc2)no1 (stereo not given),3.064%
18,O=C(c1cc(C2CC2)[nH]n1)N1CCN(Cc2ccc(Cl)cc2)CC1,91.65%
19,CNC(=O)N1C[C@H]2C[C@H](C(=O)Nc3ccccc3)[C@@H](C1)O2,-3.507%
20,CN(Cc1ccccn1)C(=O)c1cc(CN2CCC(O)CC2)on1,-20.11%
21,COc1ccc(C(=O)N2CC(c3ccncc3)C2)c(OC)c1OC,-3.767%
22,CN(C)C(=O)NC1COC2(CCN(Cc3ccc(N(C)C)cc3)CC2)C1 (stereo not given),6.702%
23,Cc1nc(CN(C)Cc2cn[nH]c2-c2ccc(F)cc2)c[nH]1,20.15%
24,O=c1[nH]c(NC2CCCC2)nc2nccc(-c3cccs3)c12,-0.1995%

row,Compound,Percent Effect
1,CO[C@H]1CN(C(=O)c2ccc3oc(C)cc3c2)CC[C@@]12CCCO2,0.1168%
2,CCc1cnc(N2CCN(Cc3ccon3)CC2)s1,-1.549%
3,COc1cccc2ccc(CN3CCN(c4ncccc4C)CC3)nc12,2.179%
4,COc1ccc(C(C)NC(=O)NCCc2ccc(C)nc2)c(OC)c1 (stereo not given),8.171%
5,COCc1cc(CN(C)C(C(=O)O)c2cc(C)c(OC)c(C)c2)n[nH]1 (stereo not given),0.7136%
6,COC1COC2(CCN(C(=O)c3ncccn3)CC2)C1 (stereo not given),-17.92%
7,Cc1c(-c2ccccc2)ncn1CC(c1cccnc1)N1CCOCC1 (stereo not given),2.3%
8,O=S(=O)(c1cccc(F)c1)N1C[C@@H]2COC[C@]2(COCC2CC2)C1,-1.949%
9,O=C(C1CC1)N1CC[C@H](c2nc3ccccc3o2)C1,7.952%
10,Cc1ncsc1C(=O)N1CCN(Cc2cscn2)CC1,129.9%
11,CC1(C)CC(N(Cc2ccncc2)Cc2cccnc2)CC(C)(C)N1.O=C(O)CC(O)(CC(=O)O)C(=O)O,106.8%
12,CSc1ccc(-c2nc(CN3CCCC(CNC(C)=O)C3)c(C)o2)cc1 (stereo not given),24.94%
13,CO[C@@H]1CO[C@@]2(CCN(C(=O)COc3ccccc3C)C2)C1,-3.612%
14,COCCCC1CCCCN1Cc1cn2cc(C)ccc2n1 (stereo not given),95.19%
15,CCNc1ccnc(N2CCCC(CCOC)(C(=O)O)C2)n1 (stereo not given),-0.7265%
16,O=C1CO[C@H]2CN(Cc3ccc4c(c3)OCO4)C[C@H]2N1,-13.01%
17,COCCn1cc(NCc2cn(C)nc2-c2ccncc2)cn1,0.5012%
18,Cc1nc(C2CCCN2CCCNS(C)(=O)=O)no1 (stereo not given),5.107%
19,O=C(Nc1cc(C(F)(F)F)c[nH]c1=O)N1CCOCC1,95.88%
20,COc1ccc(C(C(=O)O)N2CCN(C3CCCCC3)CC2)cc1OC (stereo not given),-12.55%
21,CNC(=O)c1cccc(CCNc2ncc(Br)cn2)c1,-10.19%
22,COCCN1C[C@H]2CC[C@@H]1CN(C(=O)c1ccc(Cl)cc1)C2,3.109%
23,CC(C)c1nc2n(n1)CC(NCc1nc(-c3cccnc3)no1)CC2 (stereo not given),-4.778%
24,CCOc1ccccc1Oc1ccc(CN)cn1,5.762%

row,Compound,Percent Effect
1,Cc1ccc(C(=O)Nc2ccc(N3CCCC3)cn2)cc1C,-19.47%
2,Cc1ccc(CNCCS(=O)(=O)N2CCOCC2)cc1C,-37.41%
3,CS(=O)(=O)Cc1nc(CN2CCC(C(F)(F)F)CC2)cs1,-5.539%
4,COC(=O)C1Cc2nc[nH]c2CN1Cc1ccc(Sc2ncccn2)o1 (stereo not given),2.291%
5,Cc1nc2cc(=O)[nH]n2c(C)c1CC(=O)Nc1ccc2ccccc2n1,-9.33%
6,Cc1cccc(CN2CCC3(CC2)COC(COCC2CC2)C3)n1 (stereo not given),102.1%
7,CN(Cc1ccon1)C1CCN(c2cccc(-c3cscn3)c2)CC1,-11.17%
8,CCS(=O)(=O)N1CCC2(CC1)c1ncc(-c3cccnc3)n1CCN2C,107%
9,Cn1cnc2c1C(COCC1CC1)CN(C(=O)c1cccs1)C2 (stereo not given),-12.17%
10,Cc1nnc(CN(Cc2cccc(Cl)c2)C(C)C)o1,-3.327%
11,CCc1cnc(CN(C(C)=O)C2CCN(CCc3ccncc3)C2)o1 (stereo not given),111.3%
12,Cc1csc(CNC(=O)N(C)Cc2ccc3c(c2)OCCO3)n1,-8.149%
13,CCN1CCN(CC(O)c2ccc(OC(F)(F)F)cc2)CC1 (stereo not given),1.039%
14,CC1(C(=O)N2CCSCC2)CNCCO1 (stereo not given),81.85%
15,Cn1cc(CNCCn2cccn2)c(-c2cccnc2)n1,3.416%
16,CO[C@H]1COCCN(C(=O)c2ccc(F)cc2)C1,0.8542%
17,CC(C)(C)C(=O)NCCC(=O)NS(=O)(=O)c1cccc(C#N)c1,-5.738%
18,CCN1C(=O)CC(c2cnn(C)c2)C12CCN(C(=O)c1ccoc1)CC2 (stereo not given),0.4401%
19,Cc1cc(NC(=O)CN2CCCC2c2noc(C(C)C)n2)n(C)n1 (stereo not given),-5.63%
20,Cc1nn(C(C)C)c(C)c1NC(=O)c1ccc(F)cc1,-6.824%
21,CS(=O)(=O)NC1CC2(CCN(CC3CC3)CC2)Oc2ccccc21.O=C(O)C(F)(F)F (stereo not given),88.61%
22,CC(C)N1CCCC2(CCN(C(=O)CCCn3cncn3)C2)C1=O (stereo not given),0.7052%
23,Cc1nc(CN2CCOC3(CCCN(c4nccs4)C3)C2)cs1 (stereo not given),-8.721%
